tim10-1 inh: growth inhibitors of tim10-1 mutant yeast, primary screen, luminescence, uHTS; S. cerevisiae tim10-1 ts strain growth, BacTiter-Glo, 24 h; inhibition, % at 20 µM; 330,000 compounds, 2.2% hits;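 active = inhibition of at least 40%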;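 also: mutant grown at 25 °C; 0% = DMSO wells with yeast and 100% = wells holding no yeast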
tim23-1 inh: growth inhibitors of tim23-1 mutant yeast, primary screen, luminescence, uHTS; S. cerevisiae tim23-1 growth, BacTiter-Glo luminescence, 24 h; inhibition, % at 20 µM; 330,000 compounds, 1.3% hits; AID 463212, 2010;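 active = growth inhibition of the mutant yeast at or above 50%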;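 also: temperature-sensitive mutant grown at 25 °C; plate controls were DMSO-treated mutant yeast for no effect and medium wells lacking yeast for full effect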
PfHsp90 yeast 2: growth inhibition of PfHsp90-expressing yeast, primary screen, antimalarial PfHsp90 inhibitor project, S. cerevisiae, BacTiter-Glo luminescence, single point, set 2; BacTiter-Glo ATP, 48 h; yeast lacking PDR1 and PDR3 efflux regulators; inhibition, % at 9.4 µM; 310,000 compounds, 0.32% hits; AID 504621, 2011;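 active = every replicate shows inhibition above about 80%, whatever the replicate mean, limit read from the data; inconclusive = mean inhibition reaches the set limit but some replicate falls short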;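 also: 0% = DMSO neutral controls and 100% = 20 µM radicicol positive controls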
SKKanGAS inh: S. pyogenes SKKanGAS growth inhibitors in kanamycin, primary screen, streptokinase expression inhibitor project, SKKanGAS strain, BacTiter-Glo luminescence; 6 h; 300,000 compounds, 1.3% hits; inhibition, % at 7.5 µM;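 active = mean replicate score, as percent of positive control median, at least 50; inconclusive = mean below 50 but one replicate at or above 50; inactive = mean and every replicate below 50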;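 also: strain carries kanamycin resistance gene driven by streptokinase promoter and grows in 40 µg/ml kanamycin; loss of luminescence reflects streptokinase promoter inhibition or plain growth inhibition; 0% = median of DMSO wells and 100% = positive control at its reference dose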
NLRP3 yeast inh: NALP3 inflammasome inhibitors in reconstituted yeast, primary screen, luminescence, uHTS; Yeast reconstituted NLRP3/ASC/caspase-1, beta-gal luminescence, 24 h; 330,000 compounds, 0.39% hits; inhibition, % at 10 µM;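 active = inhibition of 50% or more; inactive = inhibition below 50%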;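 also: plate controls were induced DMSO wells for no effect and uninduced yeast grown without galactose for full effect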
TIM10 inh: growth inhibitors of isogenic TIM10 control yeast, primary screen, counter-screen for tim10-1 yeast inhibitor project, luminescence, uHTS; 330,000 compounds, 1.4% hits; S. cerevisiae TIM10 strain growth, BacTiter-Glo luminescence, 24 h; inhibition, % at 10 µM;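 active = inhibition of 40% or more at the single tested concentration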;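 also: wild-type TIM10 isogenic control strain grown at permissive 25 °C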
tim10-1 confirm: growth inhibitors of tim10-1 mutant yeast, confirmation, single concentration, luminescence, S. cerevisiae; shares compounds with tim10-1 inh; inhibition, % at 20 µM; 7,400 compounds, 56% hits; S. cerevisiae tim10-1 ts strain growth, BacTiter-Glo, 24 h;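 active = inhibition of yeast growth at or above a set limit in either of two repeat tests at 20 µM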;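 also: tim10-1 mutant grown at permissive 25 °C to find synthetic lethal compounds; 0% = DMSO yeast wells and 100% = medium wells without yeast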
TIM10 conf: growth inhibitors of wild-type TIM10 yeast, confirmation, counter-screen for tim10-1 synthetic lethality project, single concentration, luminescence, S. cerevisiae | shares compounds with TIM10 inh | S. cerevisiae tim10 strain growth, BacTiter-Glo luminescence, 24 h | inhibition, % at 10 µM | 4,600 compounds, 63% hits | AID 463215, 2010;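 active = inhibition of yeast growth at or above a set limit in either of two replicates at 10 µM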;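 also: this counterscreen used the strain with wild-type TIM10; 0% = yeast with DMSO and 100% = medium wells lacking yeast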
Starred values were filed as active, the others as inactive; ? = inconclusive; nt = not tested or not shown. Sampled rows, rich in hits. Any-hit rate of the full collection: about 4.5%.

SMILES	tim10-1 inh	tim23-1 inh	PfHsp90 yeast 2	SKKanGAS inh	NLRP3 yeast inh	TIM10 inh	tim10-1 confirm	TIM10 conf
O=C(Nc1ccc(C(=O)N2CCN(c3ccc(Cl)cc3)CC2)cc1)C1=CSCCO1	47*	31	3	26	15	47*	48*	45*
c1ccc2c(c1)nc(N1CCOCC1)c1c3ccccc3[nH]c21	40*	44	-10	10	25	49*	21	61*
Cc1ccc(-c2nn3c(C)nnc3c3ccccc23)cc1S(=O)(=O)NCCO	2	15	-19	7	4	1	nt	nt
O=C(Nc1ccc2oc(-c3ccccc3F)nc2c1)c1ncn[nH]1	14	10	-7	11	3	1	nt	nt
COCCNC(=S)NNC(=O)c1cc(-c2cccnc2)nc2ccccc12	22	25	18	7	24	10	nt	nt
O=c1cc(-c2c(F)c(F)c(F)c(F)c2F)oc2c(F)c(F)c(F)c(F)c12	42*	31	nt	9	20	54*	46*	41*
CC(C)CN1C(=O)c2ccc(NC(=O)c3ccccc3F)cc2C1=O	-14	3	30	13	10	14	nt	nt
O=C(Nc1nc2ccc(Br)cc2s1)c1ccco1	25	33	-24	-4	26	13	nt	nt
Cc1cccc(N2CCN(C(=O)c3ccc(Cl)c(S(=O)(=O)NCc4ccco4)c3)CC2)c1C	45*	44	3	14	11	50*	39*	40*
O=C(NCC(=O)N(c1cccnc1)C(C(=O)NC1CCCCC1)c1ccccc1F)c1ccco1 (centres undefined)	0	16	14	0	2	7	nt	nt
COC(=O)[C@H](CCSC)NC(=O)[C@@H](Cc1cnc[nH]1)NC(=O)OCc1ccccc1	-10	2	-5	-2	13	3	nt	nt
C=CCNc1nnc(SC2CC(=O)N(c3ccc(OC)cc3)C2=O)s1 (centres undefined)	67*	37	5	0	15	40*	61*	46*
COc1ccc(-c2csc(Nc3ccc(S(=O)(=O)Nc4cc(OC)nc(OC)n4)cc3)n2)cc1	15	13	3	?	2	12	nt	nt
CC(C)c1ccc(/C=c2\sc3nc(-c4ccncc4)nn3c2=O)cc1	49*	47	16	-9	9	44*	30*	4
NC(=S)Nc1cccc2cc3ccccc3cc12	40*	44	7	18	26	40*	26	32*
Cc1cc([N+](=O)[O-])ccc1-c1ccc(C2Nc3ccccc3C(=O)N2O)o1 (centres undefined)	53*	42	?	-4	9	41*	36*	20
COC(=O)N/N=C/c1cn(Cc2ccc(F)cc2)c2ccccc12	14	20	-20	14	15	12	nt	nt
CC(C)(C)c1ccc(CSc2nnc(-c3ccccn3)n2Cc2ccco2)cc1	42*	41	-10	45	4	45*	48*	38*
CCCn1c(/N=C/c2c[nH]c3ccccc23)nc2ccccc21	26	37	11	1	14	2	nt	nt
N/C(Cc1ccc([N+](=O)[O-])cc1)=N\OC(=O)C(c1ccccc1)c1ccccc1	72*	44	-7	-13	15	50*	73*	63*
C=CCNc1ccccc1S(=O)(=O)NCc1ccccc1	5	27	-10	nt	nt	-28	nt	nt
COc1ccc(-c2nncnn2)cc1	84*	42	nt	21	-3	89*	79*	21
CCc1ccc(N2C(=O)Nc3ccc(Br)cc3C2(O)C(=O)NCCN(C)C)cc1 (centres undefined)	1	5	15	-7	18	-10	nt	nt
CCOc1ccc(CN2CCC(n3nccc3NC(=O)c3ccccc3OC)CC2)cc1	1	8	-7	14	20	2	nt	nt
Cc1cccc(OCC(=O)OC(C)C(=O)Nc2ccc(S(=O)(=O)N3CCCCC3)cc2)c1 (centres undefined)	30	21	nt	-4	4	17	nt	nt
SMILES	tim10-1 inh	tim23-1 inh	PfHsp90 yeast 2	SKKanGAS inh	NLRP3 yeast inh	TIM10 inh	tim10-1 confirm	TIM10 conf
C[C@]12CCC(=O)CC1CCC1C2CC[C@@]2(C)C1CC[C@@]21CCO1 (some centres undefined)	28	32	-4	2	41	-8	nt	nt
CCOC(=O)c1ccc(N2C(=O)CC(SCC(=O)Nc3ccc(S(N)(=O)=O)cc3)C2=O)cc1 (centres undefined)	51*	22	17	2	23	41*	45*	47*
COc1ccc(NC(=O)CSc2nnc(-c3cccnc3)o2)c(OC)c1	-18	-5	nt	-7	3	1	nt	nt
C=C1C(=O)C=C2CN(C(=O)c3ccccc3)[C@@](Cc3ccc(F)cc3)(C(=O)OC)[C@@H]12	61*	49	3	-9	31	48*	52*	51*
Cn1cnc2cc(NC(=O)c3cccs3)ccc21	18	11	-8	18	21	29	nt	nt
CCc1c(C)nc2cc(-c3ccc(OC)c(OC)c3)nn2c1N1CCCC1	41*	49	-14	-7	29	42*	-1	21
CC1=C(C#N)c2nc(N)c(C#N)c(C)c2/C1=C\c1ccc(-c2ccccc2C(=O)O)o1	nt	nt	-22	8	nt	nt	nt	nt
COc1ccc(CCNC(=O)c2ccc(CS(=O)Cc3ccc(C)cc3)o2)cc1OC (centres undefined)	6	-6	-2	-9	2	-12	nt	nt
Cc1ccc2cc3cc(C(=O)NCCCN4CCc5ccccc5C4)oc3nc2c1	51*	47	-1	22	2	64*	35*	5
COC(=O)Nc1ccc(S(=O)(=O)N2CCC(Cc3ccccc3)CC2)cc1	45*	41	-23	9	18	45*	40*	17
Cc1ccccc1CS(=O)(=O)Cc1ccc(C(=O)NCCCN2CC(C)CC(C)C2)o1 (centres undefined)	-8	0	16	-1	-2	95*	nt	-3
Cc1onc(-c2ccccc2Cl)c1C(=O)O/N=C(\N)c1ccccc1	49*	32	1	7	13	55*	63*	45*

High-throughput results from PubChem.
